Measurements taken from PubChem BioAssay AID1159580 (chemical genetic matrix, 2015).
Screen size: about 5,500 compounds; about 2,000 (36%) were called active. Inconclusive results (about 18%) are left out. No stated cut-off is given here; in the data, active means normalized growth mostly below about 0.91 (no sharp cut-off); inconclusive means no clear call, values can overlap the other calls; inactive means mostly above about 0.92. This is one part of the list.

Assay: chemical genetic growth profiling, strain panel (AID 1159580);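 further: tested at 20 µM; growth read once vehicle control cultures reached saturation at 30 °C; 1 = growth at the plate median or of vehicle wells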
Conditions: growth OD

Measured: normalized growth

CCC(C)C(OC(C)=O)C(=O)OC1C(O)C2C3(C)C=CC(=O)C(C)(C)C3CC(OC(=O)C(O)C(C)C)C2(C)C23OC2CC(c2ccoc2)C13C (stereo unspecified)
inactive: S. cerevisiae deletion strains, locus YAL013W, strain DEP1, stronger effect = lower value 1.01 | S. cerevisiae deletion strains, locus YBR021W, strain FUR4, stronger effect = lower value 0.996 | S. cerevisiae deletion strains, locus YBR229C, strain ROT2, stronger effect = lower value 0.989 | S. cerevisiae deletion strains, locus YCL029C, strain bik1, stronger effect = lower value 0.978 | S. cerevisiae deletion strains, locus YDL035C, strain GPR1, stronger effect = lower value 0.976 | S. cerevisiae deletion strains, locus YDL074C, strain BRE1, stronger effect = lower value 1.02 | S. cerevisiae deletion strains, locus YDL101C, strain DUN1, stronger effect = lower value 1 | S. cerevisiae deletion strains, locus YDL134C, strain PPH21, stronger effect = lower value 1 | S. cerevisiae deletion strains, locus YDL185W, strain tfp1, stronger effect = lower value 0.988 | S. cerevisiae deletion strains, locus YDL192W, strain arf1, stronger effect = lower value 0.989 | S. cerevisiae deletion strains, locus YDR101C, strain arx1, stronger effect = lower value 0.991 | S. cerevisiae deletion strains, locus YDR150W, strain NUM1, stronger effect = lower value 1.01 | S. cerevisiae deletion strains, locus YDR162C, strain NBP2, stronger effect = lower value 1.02 | S. cerevisiae deletion strains, locus YDR318W, strain mcm21, stronger effect = lower value 0.966 | S. cerevisiae deletion strains, locus YDR388W, stronger effect = lower value 0.988 | S. cerevisiae deletion strains, locus YDR502C, strain sam2, stronger effect = lower value 1.02 | S. cerevisiae deletion strains, locus YEL061C, strain CIN8, stronger effect = lower value 1 | S. cerevisiae deletion strains, locus YER110C, stronger effect = lower value 0.992 | S. cerevisiae deletion strains, locus YER155C, strain BEM2, stronger effect = lower value 1 | S. cerevisiae deletion strains, locus YER167W, strain BCK2, stronger effect = lower value 0.982 | S. cerevisiae deletion strains, locus YGL078C, strain dbp3, stronger effect = lower value 1 | S. cerevisiae deletion strains, locus YGL086W, strain mad1, stronger effect = lower value 0.978 | S. cerevisiae deletion strains, locus YGL248W, strain PDE1, stronger effect = lower value 0.999 | S. cerevisiae deletion strains, locus YGR078C, strain PAC10, stronger effect = lower value 1.04 | S. cerevisiae deletion strains, locus YGR135W, strain pre9, stronger effect = lower value 1.02 | S. cerevisiae deletion strains, locus YGR229C, strain SMI1, stronger effect = lower value 1.02 | S. cerevisiae deletion strains, locus YGR252W, strain gcn5, stronger effect = lower value 0.946 | S. cerevisiae deletion strains, locus YHR030C, strain SLT2, stronger effect = lower value 0.994 | S. cerevisiae deletion strains, locus YHR079C, strain IRE1 (second series), stronger effect = lower value 1 | S. cerevisiae deletion strains, locus YHR094C, strain hxt1, stronger effect = lower value 0.988 | S. cerevisiae deletion strains, locus YHR129C, strain ARP1, stronger effect = lower value 1 | S. cerevisiae deletion strains, locus YHR200W, strain rpn10, stronger effect = lower value 0.987 | S. cerevisiae deletion strains, locus YIL066C, strain RNR3, stronger effect = lower value 0.994 | S. cerevisiae deletion strains, locus YIL073C, strain SPO22, stronger effect = lower value 0.902 | S. cerevisiae deletion strains, locus YIL125W, strain kgd1, stronger effect = lower value 0.986 | S. cerevisiae deletion strains, locus YIR030C, strain dcg1, stronger effect = lower value 0.988 | S. cerevisiae deletion strains, locus YJL095W, strain BCK1, stronger effect = lower value 1.05 | S. cerevisiae deletion strains, locus YJL134W, strain LCB3, stronger effect = lower value 0.997 | S. cerevisiae deletion strains, locus YJL168C, strain set2, stronger effect = lower value 0.992 | S. cerevisiae deletion strains, locus YJL187C, strain SWE1 (second series), stronger effect = lower value 1.01 | S. cerevisiae deletion strains, locus YJR043C, strain POL32, stronger effect = lower value 0.969 | S. cerevisiae deletion strains, locus YJR075W, strain HOC1, stronger effect = lower value 1.01 | S. cerevisiae deletion strains, locus YKL009W, strain mrt4, stronger effect = lower value 1.08 | S. cerevisiae deletion strains, locus YKL068W, stronger effect = lower value 1 | S. cerevisiae deletion strains, locus YKL085W, strain MDH1 (second series), stronger effect = lower value 1.04 | S. cerevisiae deletion strains, locus YKL085W, strain MDH1, stronger effect = lower value 1.04 | S. cerevisiae deletion strains, locus YKL190W, strain CNB1, stronger effect = lower value 0.998 | S. cerevisiae deletion strains, locus YKR001C, strain vps1, stronger effect = lower value 0.991 | S. cerevisiae deletion strains, locus YLR039C, strain RIC1, stronger effect = lower value 0.962 | S. cerevisiae deletion strains, locus YLR058C, strain SHM2, stronger effect = lower value 0.995 | S. cerevisiae deletion strains, locus YLR102C, strain apc9, stronger effect = lower value 0.982 | S. cerevisiae deletion strains, locus YLR262C, strain YPT6, stronger effect = lower value 0.973 | S. cerevisiae deletion strains, locus YLR268W, strain sec22, stronger effect = lower value 1.02 | S. cerevisiae deletion strains, locus YLR330W, strain CHS5, stronger effect = lower value 0.996 | S. cerevisiae deletion strains, locus YLR342W, strain FKS1 (second series), stronger effect = lower value 0.987 | S. cerevisiae deletion strains, locus YLR371W, strain rom2, stronger effect = lower value 0.985 | S. cerevisiae deletion strains, locus YLR418C, strain cdc73, stronger effect = lower value 1 | S. cerevisiae deletion strains, locus YML016C, strain PPZ1, stronger effect = lower value 1 | S. cerevisiae deletion strains, locus YML032C, strain rad52, stronger effect = lower value 0.97 | S. cerevisiae deletion strains, locus YML124C, strain tub3, stronger effect = lower value 0.993 | S. cerevisiae deletion strains, locus YMR078C, strain ctf18, stronger effect = lower value 0.977 | S. cerevisiae deletion strains, locus YMR223W, strain ubp8, stronger effect = lower value 0.983 | S. cerevisiae deletion strains, locus YMR263W, strain SAP30, stronger effect = lower value 1.04 | S. cerevisiae deletion strains, locus YMR307W, strain GAS1, stronger effect = lower value 0.912 | S. cerevisiae deletion strains, locus YNL067W, strain RPL9B, stronger effect = lower value 1.03 | S. cerevisiae deletion strains, locus YNL128W, strain TEP1, stronger effect = lower value 1.01 | S. cerevisiae deletion strains, locus YNL153C, strain GIM3, stronger effect = lower value 1.05 | S. cerevisiae deletion strains, locus YNL233W, strain BNI4, stronger effect = lower value 1.03 | S. cerevisiae deletion strains, locus YNL250W, strain rad50, stronger effect = lower value 0.992 | S. cerevisiae deletion strains, locus YNL271C, strain bni1, stronger effect = lower value 0.993 | S. cerevisiae deletion strains, locus YNL298W, strain CLA4, stronger effect = lower value 0.99 | S. cerevisiae deletion strains, locus YNL307C, strain MCK1, stronger effect = lower value 0.979 | S. cerevisiae deletion strains, locus YNL322C, strain KRE1, stronger effect = lower value 0.999 | S. cerevisiae deletion strains, locus YNR052C, strain pop2, stronger effect = lower value 0.988 | S. cerevisiae deletion strains, locus YOL006C, strain TOP1, stronger effect = lower value 0.949 | S. cerevisiae deletion strains, locus YOL012C, strain htz1 2.38 | S. cerevisiae deletion strains, locus YOL147C, strain pex11, stronger effect = lower value 0.999 | S. cerevisiae deletion strains, locus YOR061W, strain CKA2, stronger effect = lower value 1 | S. cerevisiae deletion strains, locus YOR069W, strain VPS5, stronger effect = lower value 0.978 | S. cerevisiae deletion strains, locus YOR136W, strain idh2, stronger effect = lower value 0.979 | S. cerevisiae deletion strains, locus YOR144C, strain elg1, stronger effect = lower value 1 | S. cerevisiae deletion strains, locus YOR184W, strain ser1, stronger effect = lower value 0.946 | S. cerevisiae deletion strains, locus YOR316C, strain cot1, stronger effect = lower value 0.996 | S. cerevisiae deletion strains, locus YPL055C, strain LGE1, stronger effect = lower value 1.05 | S. cerevisiae deletion strains, locus YPL241C, strain CIN2, stronger effect = lower value 1 | S. cerevisiae deletion strains, locus YPR119W, strain clb2, stronger effect = lower value 0.993 | S. cerevisiae deletion strains, locus YPR141C, strain kar3, stronger effect = lower value 0.99 | S. cerevisiae deletion strains, locus YPR163C, strain tif3, stronger effect = lower value 0.986 | S. cerevisiae deletion strains, locus YPR167C, strain met16, stronger effect = lower value 0.99 | S. cerevisiae deletion strains, strain wtn01, stronger effect = lower value 1 | S. cerevisiae strains, strain wild type, stronger effect = lower value 0.985
